{"source": "the supplement of paper PMC8728848", "assay_in_all_cases": "glycan array binding signal (z-score within array); higher = stronger binding", "conditions_in_all_cases": "glycan notation: IUPAC condensed, linker removed", "key": {"[1]": {"target": "Fuc(a1-2)Gal(b1-3)GlcNAc(b1-2)Man(a1-3)[Fuc(a1-2)Gal(b1-3)GlcNAc(b1-2)Man(a1-6)]Man(b1-4)GlcNAc(b1-4)GlcNAc", "outline": "(§1)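 From the Consortium for Functional Glycomics database, 3228 arrays were curated, keeping only those whose protein sequence was available. Binding is given as a within-array Z-score averaged across arrays sharing a protein sequence and across linkers. Negative Z-scores can be read as non-binding.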"}, "[2]": {"target": "Fuc(a1-2)Gal(b1-4)[Fuc(a1-3)]GlcNAc", "outline": "as §1"}, "[3]": {"target": "Fuc(a1-2)[Gal(a1-3)]Gal(b1-3)GalNAc", "outline": "as §1"}, "[4]": {"target": "Fuc(a1-2)[Gal(a1-3)]Gal(b1-3)GlcNAc(b1-2)Man(a1-3)[Fuc(a1-2)[Gal(a1-3)]Gal(b1-3)GlcNAc(b1-2)Man(a1-6)]Man(b1-4)GlcNAc(b1-4)GlcNAc", "outline": "as §1"}, "[5]": {"target": "Fuc(a1-2)[Gal(a1-3)]Gal(b1-4)GlcNAc(b1-3)GalNAc", "outline": "as §1"}, "[6]": {"target": "Fuc(a1-2)[GalNAc(a1-3)]Gal(b1-3)GlcNAc(b1-2)Man(a1-3)[Fuc(a1-2)[GalNAc(a1-3)]Gal(b1-3)GlcNAc(b1-2)Man(a1-6)]Man(b1-4)GlcNAc(b1-4)GlcNAc", "outline": "as §1"}, "[7]": {"target": "Fuc(a1-2)[GalNAc(a1-3)]Gal(b1-4)GlcNAc(b1-3)GalNAc", "outline": "as §1"}, "[8]": {"target": "Fuc(a1-3)[Gal(b1-4)]GlcNAc6S", "outline": "as §1"}, "Fuc(b1-3)GlcNAc": {"target": "Fuc(b1-3)GlcNAc", "outline": "as §1"}, "Gal(a1-3)Gal": {"target": "Gal(a1-3)Gal", "outline": "as §1"}, "[9]": {"target": "Gal(a1-3)Gal(b1-4)[Fuc(a1-3)]GlcNAc(b1-2)Man(a1-3)[Gal(a1-3)Gal(b1-4)[Fuc(a1-3)]GlcNAc(b1-2)Man(a1-6)]Man(b1-4)GlcNAc(b1-4)GlcNAc", "outline": "as §1"}, "Gal(a1-3)GalNAc": {"target": "Gal(a1-3)GalNAc", "outline": "as §1"}, "[10]": {"target": "Gal(b1-3)Gal(b1-4)GlcNAc(b1-2)Man(a1-3)[Gal(b1-3)Gal(b1-4)GlcNAc(b1-2)Man(a1-6)]Man(b1-4)GlcNAc(b1-4)GlcNAc", "outline": "as §1"}, "[11]": {"target": "Gal(b1-3)GalNAc(a1-3)[Fuc(a1-2)]Gal(b1-4)GlcNAc", "outline": "as §1"}, "Gal(b1-3)GlcNAc": {"target": "Gal(b1-3)GlcNAc", "outline": "as §1"}, "[12]": {"target": "Gal(b1-3)GlcNAc(b1-2)Man(a1-3)[Gal(b1-3)GlcNAc(b1-2)Man(a1-6)]Man(b1-4)GlcNAc(b1-4)GlcNAc", "outline": "as §1"}, "[13]": {"target": "Gal(b1-3)GlcNAc(b1-3)Gal(b1-4)GlcNAc", "outline": "as §1"}, "[14]": {"target": "Gal(b1-4)GlcNAc(b1-2)Man(a1-3)[Gal(b1-4)GlcNAc(b1-2)Man(a1-6)]Man(b1-4)GlcNAc(b1-4)[Fuc(a1-6)]GlcNAc", "outline": "as §1"}, "[15]": {"target": "Gal(b1-4)GlcNAc(b1-2)[Gal(b1-4)GlcNAc(b1-4)]Man(a1-3)[Gal(b1-4)GlcNAc(b1-2)Man(a1-6)]Man(b1-4)GlcNAc(b1-4)GlcNAc", "outline": "as §1"}, "[16]": {"target": "Gal(b1-4)GlcNAc(b1-3)Gal(b1-3)GlcNAc", "outline": "as §1"}, "[17]": {"target": "Gal(b1-4)GlcNAc(b1-3)Gal(b1-4)[Fuc(a1-3)GlcNAc(b1-6)]Gal(b1-4)Glc", "outline": "as §1"}, "[18]": {"target": "Gal(b1-4)GlcNAc(b1-3)[Gal(b1-4)GlcNAc(b1-6)]Gal(b1-4)GlcNAc", "outline": "as §1"}, "[19]": {"target": "Gal(b1-4)GlcNAc(b1-3)[GlcNAc(b1-6)]Gal(b1-4)GlcNAc", "outline": "as §1"}, "[20]": {"target": "Gal3S(b1-3)[Fuc(a1-4)]GlcNAc", "outline": "as §1"}, "Gal3S(b1-4)Glc": {"target": "Gal3S(b1-4)Glc", "outline": "as §1"}, "Gal3S(b1-4)GlcNAc6S": {"target": "Gal3S(b1-4)GlcNAc6S", "outline": "as §1"}, "Gal6S(b1-4)GlcNAc6S": {"target": "Gal6S(b1-4)GlcNAc6S", "outline": "as §1"}, "GalNAc(b1-4)Gal(b1-4)Glc": {"target": "GalNAc(b1-4)Gal(b1-4)Glc", "outline": "as §1"}, "Glc(a1-4)Glc": {"target": "Glc(a1-4)Glc", "outline": "as §1"}, "Glc(a1-6)Glc(a1-6)Glc": {"target": "Glc(a1-6)Glc(a1-6)Glc", "outline": "as §1"}, "[21]": {"target": "GlcNAc(a1-4)Gal(b1-4)GlcNAc(b1-3)Gal(b1-4)GlcNAc", "outline": "as §1"}, "[22]": {"target": "GlcNAc(a1-4)Gal(b1-4)GlcNAc(b1-3)Gal(b1-4)[Fuc(a1-3)]GlcNAc(b1-3)Gal(b1-4)[Fuc(a1-3)]GlcNAc", "outline": "as §1"}, "[23]": {"target": "GlcNAc(b1-2)[GlcNAc(b1-6)]Man(a1-6)[GlcNAc(b1-2)Man(a1-3)]Man(b1-4)GlcNAc(b1-4)GlcNAc", "outline": "as §1"}, "[24]": {"target": "GlcNAc(b1-2)[GlcNAc(b1-6)]Man(a1-6)[GlcNAc(b1-2)Man(a1-3)][GlcNAc(b1-4)]Man(b1-4)GlcNAc(b1-4)GlcNAc", "outline": "as §1"}, "[25]": {"target": "GlcNAc(b1-3)[GlcNAc(b1-4)][GlcNAc(b1-6)]GlcNAc", "outline": "as §1"}, "GlcNAc(b1-4)GlcNAc": {"target": "GlcNAc(b1-4)GlcNAc", "outline": "as §1"}, "[26]": {"target": "Man(a1-3)[Man(a1-6)]Man(b1-4)GlcNAc(b1-4)GlcNAc", "outline": "as §1"}, "[27]": {"target": "Neu5Ac(a2-3)Gal(b1-3)GlcNAc", "outline": "as §1"}, "[28]": {"target": "Neu5Ac(a2-3)Gal(b1-3)[Neu5Ac(a2-6)]GalNAc", "outline": "as §1"}, "[29]": {"target": "Neu5Ac(a2-3)Gal(b1-4)GlcNAc(b1-6)[Gal(b1-3)]GalNAc", "outline": "as §1"}, "[30]": {"target": "Neu5Ac(a2-3)Gal(b1-4)[Fuc(a1-3)]GlcNAc(b1-3)GalNAc", "outline": "as §1"}, "Neu5Ac(a2-3)GalNAc": {"target": "Neu5Ac(a2-3)GalNAc", "outline": "as §1"}, "[31]": {"target": "Neu5Ac(a2-6)Gal(b1-4)GlcNAc(b1-2)Man(a1-3)[Gal(b1-4)GlcNAc(b1-2)Man(a1-6)]Man(b1-4)GlcNAc(b1-4)GlcNAc", "outline": "as §1"}, "[32]": {"target": "Neu5Ac(a2-6)Gal(b1-4)GlcNAc(b1-2)Man(a1-6)Man(b1-4)GlcNAc(b1-4)GlcNAc", "outline": "as §1"}, "[33]": {"target": "Neu5Ac(a2-8)Neu5Ac(a2-3)[GalNAc(b1-4)]Gal(b1-4)Glc", "outline": "as §1"}, "[34]": {"target": "Neu5Ac(a2-8)Neu5Ac(a2-8)Neu5Ac(a2-3)[GalNAc(b1-4)]Gal(b1-4)Glc", "outline": "as §1"}, "[35]": {"target": "Neu5Ac(b2-6)Gal(b1-4)GlcNAc", "outline": "as §1"}, "[36]": {"target": "Neu5Ac9Ac(a2-3)Gal(b1-3)GlcNAc", "outline": "as §1"}, "[37]": {"target": "Neu5Gc(b2-6)Gal(b1-4)GlcNAc", "outline": "as §1"}}, "note": "The entries come from a sample that favours the strongest signals as a whole.", "data": [{"binder": "Eosinophil-derived neurotoxin (EDN) (Homo sapiens), P10153 (protein) MVPKLFTSQICLLLLLGLLAVEGSLHVKPPQFTWAQWFETQHINMTSQQCTNAMQVINNYQRRCKNQNTFLLTTFANVVNVCGNPNMTCPSNKTRKNCHHSGSQVPLIHCNLTTPSPQNISNCRYAQTPANMFYIVACDNRDQRRDPPQYPVVPVHLDRII", "values": [{"measurement": "glycan array binding signal (z-score)", "setting": "[1]", "result": 0.954}, {"measurement": "glycan array binding signal (z-score)", "setting": "[2]", "result": -0.438}, {"measurement": "glycan array binding signal (z-score)", "setting": "[3]", "result": -0.092}, {"measurement": "glycan array binding signal (z-score)", "setting": "[4]", "result": 0.666}, {"measurement": "glycan array binding signal (z-score)", "setting": "[5]", "result": -0.523}, {"measurement": "glycan array binding signal (z-score)", "setting": "[6]", "result": 0.308}, {"measurement": "glycan array binding signal (z-score)", "setting": "[7]", "result": 0.483}, {"measurement": "glycan array binding signal (z-score)", "setting": "[8]", "result": 0.272}, {"measurement": "glycan array binding signal (z-score)", "setting": "Fuc(b1-3)GlcNAc", "result": -0.332}, {"measurement": "glycan array binding signal (z-score)", "setting": "Gal(a1-3)Gal", "result": -0.363}, {"measurement": "glycan array binding signal (z-score)", "setting": "[9]", "result": 0.387}, {"measurement": "glycan array binding signal (z-score)", "setting": "Gal(a1-3)GalNAc", "result": -0.593}, {"measurement": "glycan array binding signal (z-score)", "setting": "[10]", "result": 0.187}, {"measurement": "glycan array binding signal (z-score)", "setting": "[11]", "result": 0.269}, {"measurement": "glycan array binding signal (z-score)", "setting": "Gal(b1-3)GlcNAc", "result": -0.339}, {"measurement": "glycan array binding signal (z-score)", "setting": "[12]", "result": -0.33}, {"measurement": "glycan array binding signal (z-score)", "setting": "[13]", "result": 0.648}, {"measurement": "glycan array binding signal (z-score)", "setting": "[14]", "result": 1.36}, {"measurement": "glycan array binding signal (z-score)", "setting": "[15]", "result": -0.461}, {"measurement": "glycan array binding signal (z-score)", "setting": "[16]", "result": -0.443}, {"measurement": "glycan array binding signal (z-score)", "setting": "[17]", "result": 0.142}, {"measurement": "glycan array binding signal (z-score)", "setting": "[18]", "result": 1.13}, {"measurement": "glycan array binding signal (z-score)", "setting": "[19]", "result": 1.36}, {"measurement": "glycan array binding signal (z-score)", "setting": "[20]", "result": 0.104}, {"measurement": "glycan array binding signal (z-score)", "setting": "Gal3S(b1-4)Glc", "result": -0.269}, {"measurement": "glycan array binding signal (z-score)", "setting": "Gal3S(b1-4)GlcNAc6S", "result": -0.506}, {"measurement": "glycan array binding signal (z-score)", "setting": "Gal6S(b1-4)GlcNAc6S", "result": -0.122}, {"measurement": "glycan array binding signal (z-score)", "setting": "GalNAc(b1-4)Gal(b1-4)Glc", "result": -0.211}, {"measurement": "glycan array binding signal (z-score)", "setting": "Glc(a1-4)Glc", "result": -0.482}, {"measurement": "glycan array binding signal (z-score)", "setting": "Glc(a1-6)Glc(a1-6)Glc", "result": 0.261}, {"measurement": "glycan array binding signal (z-score)", "setting": "[21]", "result": 12.5}, {"measurement": "glycan array binding signal (z-score)", "setting": "[22]", "result": 1.45}, {"measurement": "glycan array binding signal (z-score)", "setting": "[23]", "result": -0.199}, {"measurement": "glycan array binding signal (z-score)", "setting": "[24]", "result": 0.017}, {"measurement": "glycan array binding signal (z-score)", "setting": "[25]", "result": 0.413}, {"measurement": "glycan array binding signal (z-score)", "setting": "GlcNAc(b1-4)GlcNAc", "result": -0.215}, {"measurement": "glycan array binding signal (z-score)", "setting": "[26]", "result": -0.552}, {"measurement": "glycan array binding signal (z-score)", "setting": "[27]", "result": -0.205}, {"measurement": "glycan array binding signal (z-score)", "setting": "[28]", "result": 0.143}, {"measurement": "glycan array binding signal (z-score)", "setting": "[29]", "result": 1.16}, {"measurement": "glycan array binding signal (z-score)", "setting": "[30]", "result": 0.955}, {"measurement": "glycan array binding signal (z-score)", "setting": "Neu5Ac(a2-3)GalNAc", "result": 0.007}, {"measurement": "glycan array binding signal (z-score)", "setting": "[31]", "result": 1.86}, {"measurement": "glycan array binding signal (z-score)", "setting": "[32]", "result": 0.578}, {"measurement": "glycan array binding signal (z-score)", "setting": "[33]", "result": 1.66}, {"measurement": "glycan array binding signal (z-score)", "setting": "[34]", "result": -0.121}, {"measurement": "glycan array binding signal (z-score)", "setting": "[35]", "result": 0.387}, {"measurement": "glycan array binding signal (z-score)", "setting": "[36]", "result": -0.207}, {"measurement": "glycan array binding signal (z-score)", "setting": "[37]", "result": 0.153}]}]}
